Out of some 1,300 compounds screened, about 460 (35%) were called active. Roughly 39% stayed inconclusive and do not appear here. Calls come from the whole dose curve; as a rule, active = well fitted inhibition curve with a large enough effect; inconclusive = small, poorly fitted or top-dose-only effect; inactive = flat fitted curve, though single readings scatter. Some of the results follow.
Biological target: Protein phosphatase EYA2 (Homo sapiens) (UniProt O00167)
Assay: qHTS for Inhibitors of the Phosphatase Activity of Eya2: Confirmatory Assay for Cherry-picked Compounds; note: nearly all actives have a fitted effect of over 65% in size
Details: purified EYA2 phosphatase activity, qHTS confirmation; series mostly up to 46.1 µM
In short: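 Eya2 (0.2 uM working solution) preincubated 10 min at room temperature with compound in pH 7.5 HEPES buffer with MgCl2, BSA, DTT. OMFP added (50 uM working solution), 10 min more; fluorescence 485/525 nm, normalized to EGTA and DMSO.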
Potency is the fitted concentration of half-maximal effect.

Sequence of Protein phosphatase EYA2 (Homo sapiens) (O00167 whole entry, looked up): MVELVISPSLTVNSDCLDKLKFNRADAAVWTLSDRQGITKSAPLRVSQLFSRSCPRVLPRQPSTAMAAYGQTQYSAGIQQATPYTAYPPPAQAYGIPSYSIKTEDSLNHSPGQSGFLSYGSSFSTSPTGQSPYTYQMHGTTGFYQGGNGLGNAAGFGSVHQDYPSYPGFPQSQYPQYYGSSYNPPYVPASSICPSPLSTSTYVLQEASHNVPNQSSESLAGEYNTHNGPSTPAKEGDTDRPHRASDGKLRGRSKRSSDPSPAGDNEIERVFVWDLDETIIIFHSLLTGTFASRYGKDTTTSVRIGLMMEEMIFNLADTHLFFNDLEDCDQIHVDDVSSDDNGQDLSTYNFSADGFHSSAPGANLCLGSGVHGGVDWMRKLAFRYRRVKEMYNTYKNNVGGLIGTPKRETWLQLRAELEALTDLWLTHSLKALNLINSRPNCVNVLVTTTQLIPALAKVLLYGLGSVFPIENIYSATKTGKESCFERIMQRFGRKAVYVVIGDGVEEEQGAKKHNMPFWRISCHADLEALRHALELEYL

Potency, inactive:
CC1CCN(CC2C(=O)O[C@@H]3C[C@@]4(C)CCC[C@H](C)C4=C[C@H]23)CC(C)(C)C1 (some centres not stated)
COc1ccc(/C=C/C(=O)Nc2ccc3nc4n(c(=O)c3c2)CCCC4)cc1
CCOc1ccc2ccccc2c1C(=O)N[C@@H]1C(=O)N2[C@@H]1SC(C)(C)[C@@H]2C(=O)O
O=C(C1=C[C@H](c2ccccc2)C[C@H](OCc2ccc(CO)cc2)O1)N1CCN(Cc2ccccc2)CC1
O=c1[nH]c(/C=C\c2ccc(O)cc2)nc(O)c1[N+](=O)[O-]
Cc1c(C(=O)O)cccc1-c1ccc(/C=C2\SC(=O)NC2=O)o1
Cc1cc(C(=O)COC(=O)c2cccnc2Cl)c(C)n1-c1c(C)n(C)n(-c2ccccc2)c1=O
Cc1ccc(OCCSc2nc3ccccc3n2CCC(=O)O)c(C(C)C)c1
COc1cccc(N2CCN(c3ccc4nnc(CCC(=O)Nc5cccc(C(C)=O)c5)n4n3)CC2)c1
O=C(Oc1ccc(Cl)c2cccnc12)C12CC3CC(CC(C3)C1)C2
Cc1cc(Br)c(NC(=O)c2ccccc2[N+](=O)[O-])cc1C
CCc1ccc(-c2csc(NC(=O)C3CC(=O)N(c4ccc5c(c4)OCCO5)C3)n2)cc1 (configuration not stated)
CS(=O)(=O)c1ccc2nc(NC(=O)c3ccccc3Cl)sc2c1
CC1Cc2ccccc2N1C(=O)C1CCCN1S(=O)(=O)c1ccc(Cl)cc1 (configuration not stated)
COc1ccc(-c2cn(Cc3ccc4c(c3)C(=O)c3ccccc3C4=O)nn2)cc1
COCCNC(=O)CCC(=O)NNc1nc2ccccc2c2nc(-c3ccccc3)nn12
COc1cc(C(C(=O)NC2CCCCC2)N(C(=O)Cc2c[nH]c3ccccc23)c2ccc(C)cc2)cc(OC)c1OC (configuration not stated)
NC(=O)c1ccc(NC(=O)COC(=O)/C=C/c2ccc(Br)o2)cc1
Cc1cc2nc(/N=C(\N)NC(=O)N3c4ccccc4Sc4ccccc43)nc(C)c2cc1C
CCOc1ccc2nc(N3CCCC(C(=O)N4CCN(CC)CC4)C3)sc2c1 (configuration not stated)
O=C(O)c1ccc2c(c1)C(=O)N(c1cccc(-c3nc4ccccc4s3)c1)C2=O
CCCc1ccc(C#N)c(SC2CC(=O)N(c3ccc(OC)cc3)C2=O)n1 (configuration not stated)
CC1CS(=O)(=O)CCN1N=Cc1ccc([N+](=O)[O-])o1 (configuration not stated)
N#C/C(=C\c1ccc(OC(=O)c2ccc(Cl)s2)cc1)c1nc2ccccc2[nH]1
N/C(=N\OC(=O)c1ccc2ccccc2c1)c1ccncc1
O=C(NN=C1CCCC1)c1[nH]c2ccc(Br)cc2c1-c1ccccc1
O=C(O)c1cccc(N2C(=O)c3cccc(Oc4ccc(Cl)cc4)c3C2=O)c1
COc1cc(/C=C2\SC(=S)N(CCC(=O)Nc3cccc(O)c3)C2=O)cc(OC)c1OC
CNc1c(Br)cc(C(O)C2=CCc3ccccc32)cc1Br (configuration not stated)
CC1=C(/C=C/C(C)=C/C=C/C(C)=C/C(=O)Nc2ccc(O)cc2)C(C)(C)CCC1
O=C(COC(=O)c1cc(=O)[nH]c2ccccc12)Nc1cccc(S(=O)(=O)N2CCOCC2)c1
Cc1ccc(SCc2nc(N)nc(Nc3ccccc3C)n2)cc1C
Nc1nc2cc3ccccc3cc2[nH]c1=O
Cc1cccc(NC(=S)N(CCN2CCOCC2)Cc2cc3cc4c(cc3[nH]c2=O)OCCO4)c1
O=C(Nc1ccccc1)C(Cl)C(=O)c1ccccc1 (configuration not stated)

Potency, active:
Nc1c(N=Nc2ccc([N+](=O)[O-])cc2)c(S(=O)(=O)O)cc2cc(S(=O)(=O)O)c(/C=C/c3ccccc3)c(O)c12 7.57 µM
COc1ccc(C2CC(c3ccccc3OC(=O)/C=C/c3ccccc3)=NN2C(C)=O)cc1 (configuration not stated) 19 µM
Cc1ccc(NC(=O)c2ccc3c(c2)OCO3)cc1S(=O)(=O)N1CCOCC1 9.53 µM
O=S(=O)(Nc1nnc(-c2ccccc2)s1)c1ccc(Cl)cc1 15.1 µM
CC(=O)Nc1ccc(S(=O)(=O)Nc2ccc(N3CCCCC3)cc2)cc1 8.49 µM
O=S(=O)(c1cc(O)ccc1O)c1cccc2c(S(=O)(=O)c3cc(O)ccc3O)cccc12 15.1 µM
COc1cc2nc(/C=C/c3ccc(N(C)C)cc3)sc2cc1SC 19 µM
O=C(/C=C/c1ccccc1)Oc1ccc(C(=S)N2CCOCC2)cc1 1.51 µM
CN(C)c1ccc(C(=C2C=CC(=[N+](C)C)C=C2)c2ccc(N(C)C)cc2)cc1 6.01 µM
CC(C(=O)O)N1C(=O)/C(=C/C=C/c2ccco2)SC1=S (configuration not stated) 3.79 µM
COc1cc(CNC(=O)Nc2nc(C(N)c3ccccc3)cs2)cc(OC)c1OC (configuration not stated) 19 µM
Cc1ccccc1OCCn1cc(C(=S)N2CCN(C)CC2)c2ccccc21 16.9 µM
CC(C)c1ccc2oc(-c3ccc(NC(=O)c4ncn[nH]4)cc3)nc2c1 16.9 µM
Cc1ccc(NC(=O)CN2C(=O)S/C(=C\c3cc(Cl)c(OCC(=O)O)c(Cl)c3)C2=O)cc1 19 µM
CN(C)S(=O)(=O)c1cccc(NC(=O)COc2ccccc2C(=O)Nc2ccccc2)c1 13.5 µM
CN(C)c1ccc(N=c2sc3ccccc3n2C)cc1 7.57 µM
CC1C=CCC2C(=O)N(c3ccc(OC(=O)c4cccs4)cc3)C(=O)C12 (configuration not stated) 3.38 µM
COc1ccc(C(=O)/C=C/Nc2ccc(S(=O)(=O)Nc3nc(C)cc(C)n3)cc2)cc1OC 13.5 µM
O=C(Oc1ccc(C(=S)N2CCOCC2)cc1)c1ccccc1[N+](=O)[O-] 13.5 µM
CCN1C(=O)c2cccc3c(S(=O)(=O)N(C(C)=O)c4ccc(OC(C)=O)cc4)ccc1c23 15.1 µM
CSCc1cc(N(C)c2ccccc2)nc(-c2ccccn2)n1 15.1 µM
O=C1C=CC(=O)c2c(O)c(N3CCN(CCOCCO)CC3)c(Br)c(O)c21 13.5 µM
O=C(NCCCO)c1ccc2nc(-c3ccco3)c(-c3ccco3)nc2c1 9.53 µM
Cc1nc(-n2[nH]c3c(c2=O)CCCC3)[nH]c(=O)c1Cc1ccccc1 19 µM
O=c1cc2oc3cc(O)c(O)cc3c(-c3ccccc3[N+](=O)[O-])c-2cc1O 16.9 µM
Cc1sc(NC(=O)C2=COCCO2)c(C(N)=O)c1C 7.57 µM
Cc1ccc2c(/C=C/c3ccc(N(C)C)cc3)c(C)cnc2c1 8.49 µM
CSc1nc(NCCOCCO)c2sc3nc(-c4ccco4)c4c(c3c2n1)CCC4 7.57 µM
Cc1n[nH]c(=S)n(NC(=O)CC(=O)Nn2c(=S)[nH]nc(C)c2=O)c1=O 1.51 µM
CCN(CC)S(=O)(=O)c1cc(OC)ccc1N=Nc1ccc(O)c2ncccc12 1.35 µM
Cc1nc2ncccn2c1-c1csc(Nc2ccccc2)n1 3.38 µM
COC(=O)c1ccccc1NC(=S)NC(=O)c1ccc(C)cc1 13.5 µM
COc1cc(N=c2oc3c(C)ncc(CO)c3cc2C(N)=O)cc(OC)c1OC 6.75 µM
O=C(CSc1ccc2nnc(-c3ccccn3)n2n1)Nc1ccccc1C(F)(F)F 19 µM
COc1ccc(CCNc2nc(-c3ccccn3)cs2)cc1OC 7.57 µM
O=S(=O)(Nc1cccc(-c2cn3cccnc3n2)c1)c1ccccc1 4.78 µM
S=c1[nH]nc(-c2ccccn2)n1/N=C/c1ccc(Br)s1 16.9 µM
CCOc1ccc(Nc2cc3n(c(=O)n2)CCc2cc(OC)c(OC)cc2-3)cc1 6.75 µM
COc1ccc(N2CCN(C(=O)c3cc(-c4cc(OC)ccc4OC)nc4ccccc34)CC2)cc1 16.9 µM
Cc1csc(NC(=O)CSc2ccc(-c3ccccn3)nn2)n1 4.26 µM
O=C(Nc1cc([N+](=O)[O-])ccc1O)c1cccc(C(=O)Nc2cc([N+](=O)[O-])ccc2O)c1 3.79 µM
O=C(c1cccc(S(=O)(=O)Nc2ccccc2Cl)c1)N1CCN(c2ccccc2O)CC1 19 µM
O=C(Oc1ccc(C(=S)N2CCOCC2)cc1)c1ccccc1 16.9 µM
Cc1cnc2c(C)ccc(C)c2c1/C=C/c1ccc(N(C)C)cc1 6.01 µM
O=[N+]([O-])c1ccccc1Nc1nc(-c2cccnc2)cs1 15.1 µM
CCOC(=O)C(C)Sc1nc(-c2ccccn2)ncc1OC (configuration not stated) 2.13 µM
O=C(O)c1c(Br)c(Br)c(Br)c(Br)c1C1c2ccc(O)cc2Oc2cc(O)ccc21 1.35 µM
Cc1ccc(C)c2c(/C=C/c3ccc(N(C)C)cc3)ccnc12 5.36 µM
CN(C)c1ccc(C=C2c3ccccc3-c3ccccc32)cc1 7.57 µM
Oc1c(C(Nc2nc3ccccc3s2)c2ccco2)ccc2cccnc12 (configuration not stated) 9.53 µM
O=C(CSc1ccc2nnc(-c3ccccn3)n2n1)Nc1ccccc1F 12 µM
O=C(NCc1ccccc1)c1ccc2nc(-c3ccco3)c(-c3ccco3)nc2c1 8.49 µM
Cc1cnc2c(C)cccc2c1/C=C/c1ccc(N(C)C)cc1 6.01 µM
Cc1[nH]n(-c2cccc3ccccc23)c(=O)c1C=Nc1ccc2[nH]c(=O)[nH]c2c1 7.57 µM
O=C(O)CCc1c2ccc(=O)c(O)c-2oc2c(O)c(O)ccc12 1.69 µM
CCCCn1nc(C(=O)Nc2ccc3c(c2)OCO3)c2ccccc2c1=O 12 µM
Cc1ccccc1Nc1c(-c2ccccn2)nc2ccccn12 2.39 µM
